TTR transcr act: TTR transcription activators in neuroblastoma reporter cells, primary screen, cell-based, luminescence, SH-SY5Y, TTR promoter Gaussia luciferase. 100% = recombinant luciferase protein wells. hit rate 1.3% among 92,000. activation, % at 16.7 µM;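 active means activation above the mean of all tested compounds plus 3 SD, cut at about 9.5% in these data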;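 further: cells exposed to compounds for one day before reading; 0% = median of all test compound wells on the plate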
TTR inh HuH7: TTR promoter reporter inhibitors in hepatoma cells, counter-screen for TTR transcription activator project, cell-based, luminescence, HuH7 hepatoma; HuH7 TTR promoter-Gaussia luciferase reporter; hit rate 4% among 1,100; shares compounds with TTR transcr act; inhibition, % at 16.7 µM;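 active means average inhibition above the solvent-only control wells' mean plus 3 SD, cut at about 15% in these data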;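 further: 0% = cells with DMSO only and 100% = cells with inhibitor control FD; inhibitors lower well luminescence so higher value means more inhibition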
TTR up confirm: TTR transcription activators, retest, confirmation, cell-based, luminescence, SH-SY5Y, triplicate; activation, % at 16.7 µM; shares compounds with TTR transcr act; SHSY5Y TTR promoter Gaussia luciferase; 100% = purified Lucia enzyme wells, no cells; AID 1117280, 2014; 1,100 tested, under 10 active;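 active means mean activation above a set limit taken from the earlier primary screen, cut at about 11% in these data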;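 further: 0% = DMSO-treated cells and 100% = recombinant Lucia luciferase without cells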
* marks the source's active call; other numbers are inactive results. The sample as a whole holds a higher share of hits than the screen did.

SMILES	TTR transcr act	others
CCC1(C)Cc2ccccc2C(=S)N1 (stereo not given)	9.7*	TTR inh HuH7=-5.0;TTR up confirm=-0.3
COC(=O)c1cc(OC)c(OC)cc1NC(=S)Nc1cccc(Cl)c1	17*
CCCc1nc2sc3c(c2c(=O)[nH]1)CCCC3	-1.0
CCCC(=O)N1CCCC(c2cc(C(=O)NCc3ccccc3)no2)C1 (stereo not given)	-0.2
O=C(c1ccccc1)c1cccn1CC(=O)N1CCCCCC1	10.4*	TTR inh HuH7=-10.7;TTR up confirm=0.4
CCCCCCC[C@H](N)[C@H](O)C(=O)N(C)[C@@H](CCS(C)=O)C(=O)N[C@@H](Cc1ccc(O)cc1)C(=O)O (stereo not given in full)	-0.5
CCC(c1nnnn1Cc1ccco1)N(Cc1cc2cc(C)cc(C)c2[nH]c1=O)CC1CCCO1 (stereo not given)	18.3*	TTR inh HuH7=13.7;TTR up confirm=-0.3
CCOC(=O)c1ccccc1S(=O)(=O)N1CCN(c2nc(-c3cccs3)nc3ccccc23)CC1	4.2
CC1(C)CC(=O)C=C(c2n[nH]nc2-c2ccc(F)c(F)c2)C1	2.0
O=C(c1ccccc1)C1(c2ccccc2)OC1c1ccccc1 (stereo not given)	-1.1
CC(Oc1cccc2cccnc12)C(=O)N/N=C/c1ccc2c(c1)OCO2 (stereo not given)	12.6*	TTR inh HuH7=-8.2;TTR up confirm=-0.7
COC(=O)[C@]12C[C@H](CC(=O)N3CCSCC3)C(=O)N(Cc3ccc(Cl)cc3Cl)C1=C[C@H](C(C)C)O[C@@H]2C1CC1	0.8
CCCCNC(=O)c1cc(S(=O)(=O)N2CCCCC2)oc1C	0.3
CCOc1ccc(S(=O)(=O)c2ccc(C)cc2)c2c1no[n+]2[O-]	-1.8
OC(CSc1nnnn1-c1ccccc1)Cn1c2ccccc2c2ccccc21 (stereo not given)	-0.6
CCCC(=O)N1CCC1(C)C(=O)NS(=O)(=O)c1ccc(OC)cc1 (stereo not given)	7.4
Cc1nc2ccccn2c1C(=O)NC1CCCc2ccccc21 (stereo not given)	-1.7
CC(=O)c1ccn(S(=O)(=O)c2ccc(Cl)cc2)c1	1.9
CCOC(=O)C1(Cc2ccc(OC)cc2)CCN(C(=O)Cn2cnnn2)CC1	1.0
O=c1onc(-c2cccnc2)n1-c1ccccc1F	0.3
Cc1cccc(C)c1NC(=O)N1CCC(C(=O)c2ccc(F)cc2)CC1	-1.8
COc1ccccc1NS(=O)(=O)c1cc(N2Cc3ccccc3C2=N)ccc1N1CCOCC1	1.9
Cc1nc2ccccn2c1P(=O)(c1ccccc1)c1ccccc1	1.0
Cc1ccc(S(=O)(=O)N2c3ccc(F)cc3C[C@H]2CSc2ccccc2)cc1	-0.1
COc1ccccc1OCc1csc(N)n1	23.9*	TTR inh HuH7=-14.3;TTR up confirm=-0.2
SMILES	TTR transcr act	others
O=C(Nc1ccccc1N1CCCCC1)c1cnccn1	2.0
O=S(=O)(NCCC1CC1(Cl)Cl)c1ccccc1 (stereo not given)	-0.1
CCOC(=O)[C@@H]1[C@H]2COc3ccccc3[C@@H]2N2C(=O)N(c3cccc(Cl)c3)C(=O)[C@]12C	-0.9
O=C(NC1CCCCN(Cc2ccc(Cl)cc2)C1=O)c1ccc(Cl)cc1Cl (stereo not given)	0.4
N#Cc1ccc(C(=O)Oc2coc(CSc3ncccn3)cc2=O)cc1	1.6
Cn1c2ccc(F)cc2c2ncn(Cc3ccco3)c(=O)c21	-0.3
CC(C)(C)OC(=O)NNC(=O)c1cccs1	-0.5
NC(=O)c1ccccc1N/C=C1\CCCCC1=O	0.8
CCCCN(C(=O)c1cccc(S(=O)(=O)N2CCN(Cc3ccccc3)CC2)c1)c1ccccc1	26.7*	TTR inh HuH7=-3.6;TTR up confirm=-0.3
Cc1ccc([C@H]2N[C@]3(CCCN(Cc4ccc(F)cc4)C3=O)[C@H]3C(=O)N(Cc4ccccc4)C(=O)[C@@H]23)cc1	2.4
Nc1[nH]c(C(=O)c2ccc(Br)cc2)c(-c2ccc(Br)cc2)c1C(=O)N1CCCCC1	0.0
Fc1ccc2cc(-c3ccsc3)ncc2c1	3.9
CCCC(C)C(=O)NC1CCCCN(Cc2ccccc2C)C1=O (stereo not given)	2.2
C[C@@H](N)C(=O)Nc1ccc(Cl)cc1C(=O)c1ccc[nH]1	0.0
C#CCOCCOCCOCCNc1nc(N2CCN(C(=O)[C@H](CC(N)=O)n3cc([C@@H](N)CC(N)=O)nn3)CC2)nc(N2CCN(C(=O)[C@H](CC(N)=O)n3cc([C@@H](N)CC(N)=O)nn3)CC2)n1	14.5*	TTR inh HuH7=-4.0;TTR up confirm=-0.1
CCN(C(=O)[C@@H](C1CC1)[C@@H](O)c1ccc(Cl)cc1)c1ccccc1	2.5

Compound activity from PubChem BioAssay.
